Assay results taken from PubChem BioAssay AID485270 (The Scripps Research Institute Molecular Screening Center, 2010).
The whole screen tested about 330,000 compounds, of which about 5,800 (1.8%) were called active. For the sample, actives were picked, then their nearest neighbours and some compounds at random. A number with no mark means an inactive call. No stated cut-off is given here; in the data, active means inhibition mostly above about 38% (no sharp cut-off); inactive means mostly below about 40%.

These compounds were tested against Orexin/Hypocretin receptor type 1 (Homo sapiens) (UniProt O43613) (assay: blocks the human orexin 1 receptor (AID 485270;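 further: 0% = agonist challenge alone and 100% = reference antagonist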)). Settings: OX1R-expressing cells, FRET antagonist read-out; at 6.6 µM; stronger effect = higher value.
Orexin/Hypocretin receptor type 1 (Homo sapiens), sequence (O43613 whole entry, looked up): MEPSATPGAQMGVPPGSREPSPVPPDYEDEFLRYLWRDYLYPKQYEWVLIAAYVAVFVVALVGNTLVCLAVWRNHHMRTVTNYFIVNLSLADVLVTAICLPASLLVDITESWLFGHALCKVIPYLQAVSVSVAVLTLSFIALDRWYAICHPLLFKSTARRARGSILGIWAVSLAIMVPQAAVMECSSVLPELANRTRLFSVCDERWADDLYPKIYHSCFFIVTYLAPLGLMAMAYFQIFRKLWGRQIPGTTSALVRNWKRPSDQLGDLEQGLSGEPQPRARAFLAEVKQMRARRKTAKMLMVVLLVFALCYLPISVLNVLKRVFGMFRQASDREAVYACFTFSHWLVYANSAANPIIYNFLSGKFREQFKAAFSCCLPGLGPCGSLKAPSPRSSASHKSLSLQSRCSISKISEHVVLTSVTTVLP

Row | SMILES | inhibition
1 | COC(=O)[C@]1(C)N[C@H](CN(C)C(=O)c2ccc(C(C)(C)C)cc2)[C@@H]2C(=O)N(C)C(=O)[C@@H]21 | 6.6%
2 | Cc1cccc(-c2nnc(SCC(=O)O)n2Cc2ccccc2)c1 | -2.09%
3 | CC(C#N)OC(=O)c1cccnc1SCC(=O)Nc1ccc2c(c1)OCO2 (configuration not stated) | 8.21%
4 | O=C(CCCOc1ccccc1)NNC(=O)c1ccc(Cl)cc1 | 2.88%
5 | CC(C)(C)c1ccc(C(=O)NCC(=O)OCN2C(=O)c3ccccc3C2=O)cc1 | -0.82%
6 | O=S(=O)(Nc1ncnc2sccc12)c1cccc(F)c1 | 3.31%
7 | O=C(Cc1ccccc1)NNS(=O)(=O)c1ccc([N+](=O)[O-])cc1 | 42%
8 | Cc1ccc(CNC(=O)Cn2cnc3c(NCc4ccccc4)ncnc32)o1 | 13.2%
9 | COc1ccc(Nc2oc(-c3ccccc3Cl)nc2C#N)cc1 | 29.4%
10 | CC(=O)N(O)CCCCCNC(=O)CCC(=O)N(O)CCCCCNC(=O)CCC(=O)N(O)CCCCCNC(=O)CCC(=O)O | 3.94%
11 | O=C(Cc1ccc(Cl)c(Cl)c1)Nc1ccc(SC(F)F)cc1 | 17.7%
12 | O=C(CSc1nc2ccccc2c(=O)n1Cc1ccc(F)cc1)NCC1CCCO1 (configuration not stated) | 4.49%
13 | CC(C)(C)OC(=O)C[C@H]1C/C=C\C[C@@H](CC(=O)N[C@H](CO)Cc2ccccc2)C(=O)NC[C@@H](c2ccccc2)OC1=O | 8.19%
14 | COc1ccc(C(=O)COC(=O)CN2C(=O)C3CC=CCC3C2=O)c(OC)c1 (configuration not stated) | 0.55%
15 | CCOC(=O)C1=CN(Cc2ccc(Br)cc2)S(=O)(=O)NC1C (configuration not stated) | 8.5%
16 | Cc1cccc(N2O[C@H]3C=CC2CCCC3)n1 | 3.41%
17 | COc1ccc(C(=O)NCC(=O)N/N=C/c2ccc([N+](=O)[O-])s2)cc1OC | 44%
18 | COc1ccc(-n2c(SCC(=O)Nc3ccc4c(c3)OCO4)nnc2C(C)N2CCCCC2)cc1 (configuration not stated) | 7.85%
19 | O=C(Nc1ccc(C(=O)N2CCCCC2)cc1)c1cccc([N+](=O)[O-])c1 | 4.33%

Row | SMILES | inhibition
20 | COc1ccc(C(=O)OCC(=O)Nc2ccc3[nH]c(=O)[nH]c3c2)c(OC)c1OC | 18%
21 | Cc1occc1C(=O)Nc1cccc(S(=O)(=O)N2CCOCC2)c1 | 4.81%
22 | CN(Cc1ccc(CNC[C@H]2O[C@@H](n3cnc4c(N)ncnc43)[C@H](O)[C@@H]2O)o1)S(C)(=O)=O | -3.7%
23 | CCC(CO)Oc1cc(NC(=O)c2ccc(Cl)cc2)c2ncn(C(C)C)c2c1 (configuration not stated) | 0.25%
24 | O=C(NCc1ccccc1Cl)C1CCCN1S(=O)(=O)c1ccc(F)cc1 (configuration not stated) | 2.31%
25 | O=C(CN1C(=O)/C(=C\c2ccc(C(F)(F)F)cc2)Sc2ccccc21)NCc1ccco1 | 38.3%
26 | CCc1ccccc1NC(=O)c1ccc2snnc2c1 | 19.6%
27 | O=[N+]([O-])c1cc(C(F)(F)F)ccc1NN=C1CCCC1 | 9.21%
28 | CN1c2ccc(C=O)c3c(C=O)ccc(c23)N(C)C1(C)C | 38.9% (active)
29 | CC1CCCCC1NC(=O)Cn1c(=O)cnc2ccccc21 (configuration not stated) | 7.4%
30 | CCN(CC)C(=O)[C@H]1C[C@H](CC(=O)NCC23CC4CC(CC(C4)C2)C3)C(=O)N2CCc3c([nH]c4cc(CCC(=O)N(C)C)ccc34)[C@]12C | 5.23%
31 | COc1cc2ccccc2cc1C(=O)N1CCOCC1 | 9.14%
32 | Oc1ccc2ccccc2c1N=Nc1nccs1 | 99.3% (active)
33 | COCCn1c(C)cc(C(=O)CSc2nc3ccccc3c(=O)n2C(C)COC)c1C (configuration not stated) | 9.56%
34 | O=C(c1ccncc1)c1ccc([N+](=O)[O-])cc1 | 163% (active)
35 | C=CCC[C@@H](Cc1ccc(F)cc1)C(=O)O[C@H](CNC(=O)[C@H](CC=C)CC(=O)N(CCO)Cc1ccccc1)c1ccccc1 | 13.9%
36 | COc1ccc(NC(=O)CS(=O)(=O)c2ccccc2)cc1 | -4.46%
37 | COc1ccc(/C=C2\SC(=O)N(CCC(=O)NCCCn3ccnc3)C2=O)cc1 | 33.5%
38 | c1ccc2c(CSCc3nc4ccccc4[nH]3)cccc2c1 | 90.8% (active)

Row | SMILES | inhibition
39 | COc1ccc(-c2nc(CS(=O)CC(=O)NCc3ccccn3)c(C)o2)cc1 (configuration not stated) | 1.65%
40 | Cc1ccc(N(CC(=O)Nc2cc(C)cc(C)c2)S(=O)(=O)c2cccc3nonc23)cc1 | 46.5% (active)
41 | O=C1NC[C@@H](c2ccccc2)OC(=O)[C@H](Cc2ccc(F)cc2)CC/C=C/C[C@H]1CC(=O)N(CCO)Cc1ccccc1 | 28.2%
42 | O=C(CCc1ccc(S(=O)(=O)N2CCOCC2)cc1)OCC(=O)c1ccc(Br)cc1 | 4.77%
43 | CCNC(=O)N(CC)C[C@H]1N[C@@](CC)(C(=O)OC)[C@H]2C(=O)N(Cc3ccccc3)C(=O)[C@@H]12 | -4.57%
44 | C=CC[C@H](CC(=O)OC(C)(C)C)C(=O)OC[C@H]1CCCN1C(=O)[C@H](CC=C)CC(=O)N(CCO)Cc1ccccc1 | 2.54%
45 | CCc1ccc(C(=O)N2CCN(S(=O)(=O)c3sc(C(=O)O)c(C)c3C(=O)O)CC2)cc1 | 0.64%
46 | Cc1cc([N+](=O)[O-])ccc1NC1CCCC1 | 10.2%
47 | COc1ccc(CCn2c(=N)c(C(=O)NCC3CCCO3)cc3c(=O)n4cccc(C)c4nc32)cc1OC (configuration not stated) | 10.8%
48 | C=CCC[C@@H](Cc1ccc(F)cc1)C(=O)OC[C@H](Cc1c[nH]c2ccccc12)NC(=O)[C@@H](CC=C)CC(=O)N(CCO)Cc1ccccc1 | 7.48%
49 | O=C(CSCc1ccccc1)Nc1ccccc1 | 4.92%
50 | COc1cc2ccccc2cc1C(=O)Nc1ccc(N2CCOCC2)cc1 | 63.5% (active)
51 | COc1ccc(-c2c(C)cc3oc(=O)cc(-c4ccccc4)c3c2C)cc1C=O | 4.68%
52 | Cc1c(C(=O)OCC(=O)N(CCC#N)c2ccccc2)oc2c1ccc1ccccc12 | 60.1% (active)
53 | O=C(Nc1cccc2cccnc12)c1cccc(N2C(=O)CCC2=O)c1 | 92.7% (active)
54 | COc1ccc(C2=Nn3c(nnc3-c3ccccc3OC)SC2)cc1OC1CCCC1 | 11.2%
55 | Cc1ccc(NC(=O)CN2CCC(C(N)=O)CC2)cc1[N+](=O)[O-] | 50.4% (active)
56 | COc1ccc(/C=C/C(=O)OCC(=O)NC2CCCCCC2)cc1OC | 5.65%
57 | O=C(NCCN1C(=O)S/C(=C\c2cccnc2)C1=O)c1cccc(OC(F)F)c1 | 33.8%
